# An excerpt weighted towards active compounds, which were near 21% of everything screened.
# Shiga inhibitor: blocks Shiga toxin action in Vero cells; actives 9.2% (n = 290,000); Vero cells, Shiga toxin protein synthesis inhibition reporter; inhibition, % at 38.7 µM; AID 2315; in the data active means inhibition mostly above about 28%, no sharp cut-off; inactive means mostly below about 43%; further: 0% is about no effect
# CHX counter: counter-screen hit for Shiga toxin inhibitors, cycloheximide; cell reporter, cycloheximide protein synthesis inhibition counterscreen; max response, %; actives 12% (n = 300,000); AID 2314; in the data active means max response mostly above about 13%, no sharp cut-off; inactive means mostly below about 14%; further: read at 38.3 µM for the half of the compounds with a filed dose; 0% is about no effect
# Pf growth 48h: inhibits P. falciparum growth in the first generation, 48 h | P. falciparum luciferase growth in erythrocytes, 48 h | Potency, µM (series often up to 28.7 µM), for inactives: top-dose activity change, negative = inhibition, actives largely listed as inhibitors | actives 5.9% (n = 310,000) | AID 504832; further: potency means the concentration at half of the fitted maximal effect; on the % scale 0 is the no-effect control and ±100 the full control effect
#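 Growth was read as firefly luciferase luminescence after a 48 h, 37 C, 5% CO2 exposure of compounds to reporter-bearing P. falciparum cultures (0.1% parasitemia, 2% hematocrit final) in Albumax-supplemented RPMI 1640.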
# SARS PLP yeast: blocks SARS-CoV papain-like protease in a yeast assay | AID 485353 | Potency, µM (highest dose often 32.9 µM), for the others: top-dose activity, positive = growth rescue, hits mostly activators | S. cerevisiae expressing SARS-CoV PLpro, growth rescue | actives 0.19% (n = 330,000); calls by dose curve; further: potency means the concentration at half of the fitted maximal effect; 0% is about no effect; nearly all actives have a fitted effect of over 55% in size
# NS1 inh: blocks influenza NS1 protein function; Potency, µM (series often up to 46.1 µM), for the others: top-dose activity, positive = more growth; actives 0.4% (n = 270,000); AID 2326; calls by dose curve; further: potency means the concentration at half of the fitted maximal effect; actives are rising curves; nearly all actives have a fitted effect of over 50% in size
#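 S. cerevisiae expressing influenza A NS1, grown in glucose, washed, then diluted 1:100 into pH 6.0 -URA galactose medium with 23 nl compound. Growth recovery read as OD600; NS1-free strain serves as control.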
# Pf growth 96h: inhibits malaria parasite growth, 96 h | actives 6.9% (n = 320,000) | Potency, µM (titrated, usually from 28.7 µM), inactives show at the top dose activity change, negative = inhibition, actives largely listed as inhibitors | P. falciparum luciferase reporter growth, 96 h; further: potency means the concentration at half of the fitted maximal effect; on the % scale 0 is the no-effect control and ±100 the full control effect
#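 Luminescence readout: decreased luciferase signal marks inhibited growth of reporter-expressing P. falciparum in infected red cells (2% hematocrit, 0.05% parasitemia final), exposed to compound two generations (96 h, 37 C, 5% CO2).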
# Numbers without * were called inactive; ? = inconclusive; . = not tested or not shown; + = active, no number. Unless noted, the call rests on the fitted dose curve; in most records, active means well fitted inhibition curve with a large enough effect; inconclusive means small, poorly fitted or top-dose-only effect, or another doubt; inactive means no such curve, though single readings can be large or run the other way.
SMILES,Shiga inhibitor,CHX counter,Pf growth 48h,SARS PLP yeast,NS1 inh,Pf growth 96h
Cc1cc(C)c2cc(C(=O)N3CCc4ccccc4C3)[nH]c2c1,64,21,-13%,-6%,-8%,-19%
Cc1cc(N2CCN(c3nc(-c4ccccc4)cs3)CC2)c2ccccc2n1,-6,-2,?,0%,0%,-9%
O=C(CCNC(=O)c1ccc(Cl)cc1)NCc1ccccc1Cl,.,.,-20%,6%,.,-24%
CC(=O)N1CCN(S(=O)(=O)c2cccc(C(=O)Nc3ccc(C)cn3)c2)CC1,77*,45*,17%,-3%,-10%,14%
COc1c(OC(C)=O)ccc(/C=C/c2ccc3ccccc3n2)c1[N+](=O)[O-],99*,29*,-70%,-21%,-13%,?
COc1cccc(NC(=O)CCC(=O)Nc2ccc3nc(N4CCOCC4)cc(C)c3c2)c1,81*,37*,97%,3%,-6%,16%
CCOC(=O)c1cnn(-c2ccccc2)c1-n1cccc1C(=O)C(=O)Nc1ccccc1,43*,21*,32%,-7%,10%,29%
COc1ccc(S(=O)(=O)N2CCCC2C(=O)Nc2nnc(-c3cccnc3)s2)cc1 (centres undefined),1,-5,?,1%,-20%,-11%
O=C(O)c1ccccc1OS(=O)(=O)O,-3,0,.,.,.,.
COC(=O)c1ccccc1NC(=O)Nc1ncccc1C,-14,-3,15%,0%,5%,20%
Cc1ccc(NC(=O)c2ccc(CSc3nnc(C)s3)cc2)c(C)c1,97*,43*,49%,-11%,6%,124%
CC(=O)Nc1oc(-c2cccc3ccccc23)nc1C#N,.,.,-21%,-5%,.,10%
CN1CCC(=O)N([C@H](CSc2ccccc2)Cc2ccccc2)CC1,-1,-2,1%,7%,18%,?
CN(C(=O)CSc1nc(-c2ccccc2)cn1N)C(c1ccccc1)c1ccccc1,13,-1,12µM*,-12%,18%,.
CCOC(=O)c1cc(-c2ccccc2)sc1NC(=O)C(C)OC(=O)c1cccnc1OCC (centres undefined),1,-3,12%,15%,1%,35%
COC(=O)Cc1csc(NCc2ccccc2)n1,1,-3,4%,8%,3%,1%
CCc1ccc2c(c1)c1nnc(NN)nc1n2C,-6,-1,12µM*,-2%,-5%,?
O=C(N/N=C/C(Cl)=C/c1ccccc1)c1ccccn1,76*,33*,-45%,-4%,-9%,?
O=C(O)c1ccccc1NS(=O)(=O)c1cccc2cccnc12,-14,-1,-8%,-3%,2%,.
CCC(=O)Nc1ccc(-c2cc3ccccc3oc2=O)cc1,107*,38*,44%,-1%,-1%,16%
Cc1cc(=O)[nH]c(SCC(=O)N2CCCC2)n1,.,.,.,-8%,.,.
CCC(=O)c1ccc(OCC(O)Cn2cnc3ccccc32)cc1 (centres undefined),31,1,-35%,-3%,11%,1.9µM*
COc1ccc(CCNC(=O)c2ccc3c(c2)OCO3)cc1,62,27*,32%,0%,-11%,-3%
Cc1nc2sc(-c3ccccc3)cc2c(=O)[nH]1,40,19*,.,-17%,-71%,131%
Cc1cc(C)n(-c2ccc([N+](=O)[O-])cc2-c2nn[nH]n2)n1,3,7,40%,0%,.,5%
SMILES,Shiga inhibitor,CHX counter,Pf growth 48h,SARS PLP yeast,NS1 inh,Pf growth 96h
CCSc1nc2sc3c(c2c(=O)n1-c1ccccc1)CCN(C(C)C)C3,-2,-3,1.5µM*,-2%,0%,0.83µM*
CC(/C=N/NC(=O)c1nnn(-c2nonc2N)c1CN1CCCCC1)=C\c1ccccc1,-4,3,?,-4%,9%,9.3µM*
CCOc1ccc(NC(=O)CSc2nnc(C3CC3)n2C)cc1,2,-1,-3%,-2%,4%,2.1µM*
COC(=O)C(O)(NC(=O)OCc1ccccc1)C(F)(F)F (centres undefined),-4,1,0%,-2%,-3%,37%
COC(=O)c1ccccc1SC(CC(=O)c1ccccc1)c1ccc(F)cc1 (centres undefined),107*,56*,?,-1%,1%,?
CC(=O)NCCCNS(=O)(=O)c1ccc(C)cc1,2,-2,47%,0%,4%,?
COc1ccccc1C(=O)N/C(N)=N/c1nc2ccccc2o1,37*,20,45%,0%,0%,50%
Cc1cccc(NC(=S)NC2CC3CCC(C2)N3Cc2ccco2)c1C (centres undefined),-8,-3,-15%,-5%,-17%,?
CCOc1ccc(NC(=O)c2ccc(NC(=O)c3ccc(NC(N)=O)cc3)cc2)cc1,.,.,.,30%,.,.
COC(=O)C1(CC2CC(c3ccncc3)=NO2)CCN(C(=O)OC(C)(C)C)CC1 (centres undefined),.,.,?,-2%,.,?
CC(C)OC(=O)CC12CN(C)CC(CC(=O)OC(C)C)(CN(C)C1)C2=O,40,35*,34%,-3%,1%,?
Cn1c(=O)n(C)c2cc(/C=N/NC(=O)c3ccc(Cl)cc3Cl)ccc21,3,7,16%,0%,-27%,0%
O=C(N/N=C/c1cc(Br)c(Br)o1)c1ccc2c(c1)OCCO2,60*,28*,34%,1%,9%,11%
CN(CCCC1CCCC1)C(=O)CC1C(=O)NCCN1Cc1ccc(F)cc1 (centres undefined),-9,-3,?,13%,14%,?
O=C(c1cccs1)N1CCn2c1nc1ccccc12,56*,41*,105%,?,-67%,-2%
O=C1NC(=O)/C(=C\c2ccc(Cl)nc2)S1,68*,34*,141%,-3%,.,41%
O=C(CN1C(=O)S/C(=C\c2ccc(O)cc2)C1=O)c1ccccc1,20*,36*,-35%,0%,0%,?
COc1ccc(C(=O)/C=C/c2cn(CC(O)CN(CC(C)C)CC(C)C)c3ccccc23)cc1OC (centres undefined),19,21,.,.,.,.
O=C1CCCCN1CCc1c[nH]c2ccccc12,+,25*,108%,10%,9%,152%
S=C(NCc1ccco1)Nc1ccc(N2CCOCC2)cc1,17,20*,23%,-5%,2%,-103%
CN1C(=O)C(CC(=O)NC2CCCCC2)SC1=Nc1ccccc1 (centres undefined),5,1,6%,1%,5%,5%
Cc1nn(-c2nc3ccccc3[nH]2)c(N)c1-c1ccc(Cl)cc1,82*,46*,-63%,-32%,-7%,?
